These results are taken from PubChem BioAssay.

Each structure is given as a SMILES string. The source made the active and inactive calls.

The subject of assay [1] is Human papillomavirus type 1a protein E7 (residues 44-93). As to the kind of experiment: HPV1a E7 fragment binders on microarrays, primary screen, biochemical, small-molecule microarray, residues 44-93, 635 nm fluorescence (AID 1108).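 Note: E7 fragment applied at 1 µg/mL in TBST for 1 h at 4 C; score combines spot fluorescence with its signal to noise ratio.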 Particulars: small-molecule microarray binding, fluorescence 635 nm; higher = more signal.
A short description of assay [2]: modulators of HCV replicon luciferase signal, primary screen, HCV replication inhibitor project, Huh7 cells, luciferase reporter (AID 1109).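 Note: huh7 hepatoma cells harbouring a luciferase neomycin HCV replicon reporter; luciferase luminescence as measure of HCV replicon replication; test concentration not given here.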 Particulars: 48 h, higher = more signal.
Assay [3] concerns the target Left-right determination factor 2 (Homo sapiens) (UniProt O00292). As to the kind of experiment: LEFTY2 binders on small-molecule microarrays, primary screen, biochemical, small-molecule microarray, 635 nm fluorescence scan (AID 1110). Particulars: LEFTY2 binding, higher = more signal.
In assay [4] the target is Calmodulin-1 (Homo sapiens) (UniProt P0DP23). In words: CALM1 binders on microarrays, EGTA buffer, profiling panel, biochemical, small-molecule microarray, Cy5-labelled CALM1 (AID 1111).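 Note: labelled calmodulin applied in Tris saline Tween buffer holding calcium plus EGTA and DTT.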 Particulars: Cy5-CALM1 binding fluorescence, higher = more signal.
Assay [5] shares this target. In words: calcium-bound CALM1 binders on microarrays, profiling panel, artefact control for SMM control-protein annotation, biochemical, small-molecule microarray, Cy5-labelled CALM1, plus calcium (AID 1112).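 Note: score merges spot fluorescence with signal to noise from triplicate slides.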 Conditions: Cy5-CALM1 binding fluorescence, higher = more signal.
The nature of assay [6]: small-molecule microarray binders of probe aWnt5a, primary screen, biochemical, biotinylated probe, 635/667 nm fluorescence (AID 1113).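 Note: score merges 667 nm fluorescence intensity with signal-to-noise per printed feature.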 Conditions: higher = more signal.
A short description of assay [7]: small-molecule microarray binders of probe aShh, primary screen, biochemical, biotinylated probe, 635/667 nm fluorescence (AID 1114).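 Note: probe is biotin-labelled aShh protein from a stem cell growth factor screen; measures binding of labelled protein to compounds printed on the slide; score merges feature fluorescence at 667 nm with signal-to-noise.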 Particulars: higher = more signal.
Assay [8] in a line: small-molecule microarray binders of probe aNog, primary screen, biochemical, biotinylated probe, 635/667 nm fluorescence (AID 1115).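 Note: probe is biotinylated aNog protein used at 0.15 µg/mL for 1 h at 4 C; z-score combines 667 nm fluorescence of each spot with its signal to noise.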 Particulars: higher = more signal.
Assay [9] has as its target Torsin-1A-interacting protein 1 (Homo sapiens) (UniProt Q5JTV8). In words: LAP1 binders from COS7 cell lysate, primary screen, small-molecule microarray, 635/667 nm fluorescence (AID 1116). Particulars: COS7-hLAP1 lysate binding, 635 nm fluorescence, higher = more signal.
Assay [10] deals with Alpha-bungarotoxin (Bungarus multicinctus) (UniProt P60615). As to the kind of experiment: alpha-bungarotoxin binders on microarray, profiling panel, artefact control for SMM control protein annotation, biochemical, small-molecule microarray, Alexa647 label, 635/667 nm fluorescence (AID 1117). Conditions: alpha-BTX-A647 binding fluorescence, higher = more signal.
Chain of Alpha-bungarotoxin (Bungarus multicinctus) (P60615 whole entry, looked up): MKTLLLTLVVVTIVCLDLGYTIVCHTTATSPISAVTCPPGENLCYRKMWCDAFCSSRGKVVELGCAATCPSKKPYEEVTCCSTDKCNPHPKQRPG
The next assay deals with Albumin (Bos taurus) (UniProt P02769). In words: bovine serum albumin binders on microarray, profiling panel, artefact control for SMM control protein annotation, biochemical, small-molecule microarray, Alexa647 label, 635/667 nm fluorescence (AID 1118).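 Note: score merges 667 nm emission intensity and signal-to-noise per printed compound spot.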 Particulars: BSA-A647 binding, fluorescence 635 nm, higher = more signal.
Chain of Albumin (Bos taurus) (P02769 whole entry, looked up): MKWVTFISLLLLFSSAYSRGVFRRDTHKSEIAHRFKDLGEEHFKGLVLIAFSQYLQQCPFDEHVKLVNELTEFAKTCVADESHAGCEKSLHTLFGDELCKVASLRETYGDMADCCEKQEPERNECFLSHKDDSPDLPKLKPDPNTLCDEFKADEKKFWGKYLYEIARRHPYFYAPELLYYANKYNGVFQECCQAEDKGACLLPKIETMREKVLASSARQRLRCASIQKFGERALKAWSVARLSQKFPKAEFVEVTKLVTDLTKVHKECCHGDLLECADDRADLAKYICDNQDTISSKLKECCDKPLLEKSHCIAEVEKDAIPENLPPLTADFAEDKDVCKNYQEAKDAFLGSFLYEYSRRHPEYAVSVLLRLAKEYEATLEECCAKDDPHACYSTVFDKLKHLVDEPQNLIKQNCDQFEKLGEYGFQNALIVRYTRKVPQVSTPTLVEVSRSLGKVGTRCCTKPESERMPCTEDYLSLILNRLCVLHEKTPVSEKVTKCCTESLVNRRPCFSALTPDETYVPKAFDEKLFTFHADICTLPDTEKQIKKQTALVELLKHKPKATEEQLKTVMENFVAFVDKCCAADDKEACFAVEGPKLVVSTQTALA
Assay [11] in a line: small-molecule microarray binders of probe aXIP, primary screen, biochemical, NeuroSMM set, 635/667 nm fluorescence (AID 1119).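 Note: probe is the protein aXip251-270 applied at 1 µg/mL to compound-printed slides; binding of probe to printed compounds measured as 667 nm fluorescence plus signal to noise.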 Conditions: higher = more signal, called active from +8 up or from −8 down.
The nature of assay [12]: small-molecule binders of probe aNOTCH3, primary screen, biochemical, small-molecule microarray, 635/667 nm fluorescence (AID 1120).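 Note: probe is a biotin-tagged antibody raised against NOTCH3 rather than NOTCH3 protein; score merges spot fluorescence near 667 nm with spot signal to noise.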 Conditions: higher = more signal.
Assay [13] can be described thus: small-molecule binders of probe aNOTCH2, primary screen, biochemical, small-molecule microarray, 635/667 nm fluorescence (AID 1121).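 Note: score merges feature fluorescence read at 667 nm with its signal to noise.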 Conditions: higher = more signal.
Assay [14] addresses Carbonic anhydrase 2 (Homo sapiens) (UniProt P00918). In words: CAII small-molecule binders, profiling panel, biochemical, small-molecule microarray, Alexa647-labelled CAII (AID 1122). Conditions: CAII-A647 binding fluorescence, higher = more signal.
Assay [15] can be described thus: COS7 lysate on small-molecule microarray, probe aHis, 635 nm (AID 1123).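 Note: z-score combines 667nm fluorescence intensity with signal-to-noise per printed compound spot.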 Particulars: COS7 cell lysate, fluorescence, higher = more signal.
A short description of assay [16]: compound binding in COS7 lysate, probe aLAP1, primary screen, cell lysate, small-molecule microarray (AID 1124).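 Note: lysate comes from COS7 cells expressing LAP1 and is applied at 0.3 µg/mL; score merges spot fluorescence near 667 nm with signal-to-noise over triplicate slides.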 Particulars: probe aLAP1, fluorescence, higher = more signal.
The test system of the next assay is Sam68 (KHDRBS1). As to the kind of experiment: Sam68 small-molecule binders, primary screen, biochemical, small-molecule microarray, 635 nm fluorescence (AID 1125).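 Note: score merges 667 nm channel intensity with signal to noise over triplicate slides.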 Particulars: small-molecule microarray binding, higher = more signal.
For assay [17], the system named is Chordin-like protein 2 (CHRDL2). As to the kind of experiment: CHRDL2 small-molecule binders, primary screen, biochemical, small-molecule microarray, 635 nm fluorescence (AID 1126).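 Note: printed compound slides probed with Chrdl2 protein at 4 µg/mL for 1 h at 4 C; score merges 667 nm emission intensity with signal to noise over three replicate slides.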 Conditions: small-molecule microarray binding, fluorescence 635 nm; higher = more signal.
Assay [18] concerns the target Concanavalin-A (Canavalia ensiformis) (UniProt P02866). As to the kind of experiment: ConA small-molecule binders, primary screen, artefact control for SMM control protein annotation, biochemical, small-molecule microarray, Alexa647 label, 635 nm (AID 1127).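 Note: z combines 667 nm emission intensity with signal-to-noise across three replicate slides.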 Conditions: ConA-A647 binding fluorescence, higher = more signal.

Chain of Left-right determination factor 2 (Homo sapiens) (O00292 whole entry, looked up): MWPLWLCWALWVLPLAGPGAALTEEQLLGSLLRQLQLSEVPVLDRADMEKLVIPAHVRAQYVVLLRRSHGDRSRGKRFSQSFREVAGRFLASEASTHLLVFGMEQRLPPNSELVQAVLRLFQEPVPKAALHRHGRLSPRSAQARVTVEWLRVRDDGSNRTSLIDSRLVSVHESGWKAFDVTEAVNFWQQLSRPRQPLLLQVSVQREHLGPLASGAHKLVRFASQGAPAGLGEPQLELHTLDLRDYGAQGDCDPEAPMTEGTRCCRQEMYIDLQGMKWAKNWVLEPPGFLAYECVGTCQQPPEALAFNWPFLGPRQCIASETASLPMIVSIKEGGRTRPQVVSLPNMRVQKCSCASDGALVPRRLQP
Chain of Concanavalin-A (Canavalia ensiformis) (P02866 whole entry, looked up): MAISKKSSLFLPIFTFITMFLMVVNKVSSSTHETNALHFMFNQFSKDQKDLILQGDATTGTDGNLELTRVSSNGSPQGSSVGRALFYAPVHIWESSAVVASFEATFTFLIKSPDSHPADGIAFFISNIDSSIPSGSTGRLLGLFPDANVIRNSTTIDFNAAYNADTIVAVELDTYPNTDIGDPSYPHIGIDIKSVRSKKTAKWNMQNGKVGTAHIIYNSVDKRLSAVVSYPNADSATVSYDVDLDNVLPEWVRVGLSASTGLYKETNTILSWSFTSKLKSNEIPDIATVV
Chain of Torsin-1A-interacting protein 1 (Homo sapiens) (Q5JTV8 whole entry, looked up): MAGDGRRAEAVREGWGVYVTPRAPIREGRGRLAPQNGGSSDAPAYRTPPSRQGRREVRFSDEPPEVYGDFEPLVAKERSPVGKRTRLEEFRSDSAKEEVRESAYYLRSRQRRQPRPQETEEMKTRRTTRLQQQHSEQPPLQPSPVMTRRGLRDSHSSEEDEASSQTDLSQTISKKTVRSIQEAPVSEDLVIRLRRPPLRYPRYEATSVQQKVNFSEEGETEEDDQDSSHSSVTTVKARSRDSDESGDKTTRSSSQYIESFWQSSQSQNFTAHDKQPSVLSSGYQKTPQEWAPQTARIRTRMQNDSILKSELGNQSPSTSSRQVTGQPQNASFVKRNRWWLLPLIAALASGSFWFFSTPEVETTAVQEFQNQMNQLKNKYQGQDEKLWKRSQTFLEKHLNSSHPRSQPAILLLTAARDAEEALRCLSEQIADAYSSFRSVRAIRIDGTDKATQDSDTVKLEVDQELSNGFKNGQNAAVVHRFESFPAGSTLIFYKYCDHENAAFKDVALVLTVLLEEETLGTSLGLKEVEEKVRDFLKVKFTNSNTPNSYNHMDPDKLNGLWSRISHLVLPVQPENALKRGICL

Turning to `O=C(CS)NCCCCCNC(=O)[C@@H]1C[C@@H]2C(=O)NCC(=O)N2[C@@H]1c1cccc(OCCO)c1`, the composite z-score in assay [1] is 0.275; in [3], 0.387; in [4] it was 0.129; in [5], -0.193; in assay [6], -0.16; in assay [7] it was -0.197. In addition, the composite z-score was -0.137 in [8]; 0.635 in [9]; -0.315 in assay [10]; 0.57 in the assay with Albumin (Bos taurus); -0.162 in [12]; -0.125 in assay [13]. For the same compound, the composite z-score in assay [14] is 0.179; in assay [15] it was 1.61; in assay [16], 0.783; in the assay on Sam68 (KHDRBS1), 0.459; in [17], 0.656; in assay [18], 0.324. Moreover, the z-score in assay [2] is -0.125. The composite Z-score in assay [11] was 0.498 (inactive).

With `CN(C)CCCC[C@@H]1NC(=O)[C@H]2C[C@@H](C(=O)NCCCCCN)[C@@H](c3cccc(OCCO)c3)N2C1=O`, the composite z-score in [1] worked out at 0.474; in [3], 0.669; in assay [4] it was 2.22; in assay [5] it was 1.51; in assay [6], 0.233; in [7], 0.351. Moreover, the composite z-score in [8] stood at 0.863; in assay [9] it was 2.53; in [10], 1.44; with Albumin (Bos taurus), 0.878; in [12], 0.313; in assay [13], 0.41. Moreover, the composite z-score in assay [14] came out at 0.746; in assay [15], 1.75; in [16], 1.12; in the assay on Sam68 (KHDRBS1) it was 1.19; in assay [17], 0.402; in assay [18], 1.12. This compound showed a z-score in assay [2] of 0.0761. In addition, the composite Z-score in [11] is 0.522 (inactive).

As to `O=C1OCCC/C=C\[C@H]2OC34C=CCN(c5ccc6ccccc6c5)C(=O)[C@H]3N(CCCCCO)C(=O)[C@@H]4C12` (stereo not given in full), the composite z-score in assay [1] is -2.53; in assay [3] it was -1.07; in [4], -0.381; in assay [5] it was -0.645; in [6] it was -0.28; in assay [7], 0.0141. For the same compound, the composite z-score in assay [8] is -0.0428; in assay [9] it was -1.28; in [10], -0.23; in the assay with Albumin (Bos taurus) it was -0.152; in assay [12], -0.295; in [13] it was -0.182. The composite z-score in [14] is 0.828; in [15], -1.92; in assay [16] it was -0.289; with Sam68 (KHDRBS1) it was -1.63; in [17] it was -0.654; in assay [18], -0.328. Moreover, in [2], the z-score was -0.57. Further, the composite Z-score in [11] is 0.328 (inactive).

On to `CC(=O)Nc1cc(Br)ccc1C(=O)NCc1ccccc1`, for which the composite z-score was 1.09 in assay [1]; -0.174 in assay [3]; 0.851 in assay [4]; 0.517 in assay [5]; -0.0346 in [6]; -0.16 in [7]. In addition, the composite z-score in [8] is -0.196; in assay [9], 0.341; in assay [10], 0.809; in the assay with Albumin (Bos taurus) it was 0.744; in [12], -0.0311; in assay [13], -0.123. In addition, the composite z-score in assay [14] was 0.23; in assay [15], 1.18; in assay [16] it was -0.458; with Sam68 (KHDRBS1) it was 0.494; in assay [17], -0.141; in assay [18], 0.811. In addition, in assay [2], the z-score was -0.0162. Besides, the composite Z-score in [11] is -0.34 (inactive).

Consider `CCOC(=O)C[C@H]1[C@H](OC(=O)c2ccc(C(=O)c3ccccc3)cc2)[C@@H](NC(=O)Cc2ccc(OC)cc2)c2cc(OCCCO)ccc2N1C(=O)c1ccc2ccccc2n1`, for which the composite z-score is 0.998 in [1]; 0.816 in assay [3]; 0.985 in [4]; 0.336 in assay [5]; -0.131 in [6]; -0.0709 in assay [7]. Also, the composite z-score in assay [8] was -0.526; in [9], 0.566; in assay [10] it was 0.738; with Albumin (Bos taurus), 0.701; in [12] it was -0.0445; in assay [13] it was -0.0868. The composite z-score in assay [14] is 0.151; in assay [15], 1.34; in assay [16], 0.493; in the assay on Sam68 (KHDRBS1) it was 1.09; in assay [17], -0.0473; in assay [18] it was 0.818. In assay [2], this compound yielded a z-score of -0.873. Besides, in assay [11], the composite Z-score is 0.0505 (inactive).
